37 compounds from ChEMBL document CHEMBL3433997, “St. Jude Leishmania screening dataset” (2016) can be followed below.

Holding throughout (assay type): functional
The target of assay [1] is Solute carrier family 2, facilitated glucose transporter member 1 (Homo sapiens) (UniProt P11166). The assay is described as follows: ST_JUDE_LEISH: Cytotoxicity at 2uM final concentration against transgenic Leishmania Mexicana promastigotes LmGLUT1 that are glucose transport deficient and complemented with the human glucose transporter GLUT1. Activity is measured by DNA content using SYBR green in vitro.

Assay [2] deals with Hexose transporter 1 (Plasmodium falciparum) (UniProt O97467). In words: ST_JUDE_LEISH: Cytotoxicity at 2uM final concentration against transgenic Leishmania Mexicana promastigotes LmPfHT that are glucose transport deficient and complemented with the Plasmodium falciparum hexose transporter. Activity is measured by DNA content using SYBR green in vitro.
Assay [3] has as its target Glucose transporter (Leishmania mexicana) (UniProt O61059). The assay is described as follows: ST_JUDE_LEISH: Cytotoxicity at 2uM final concentration against transgenic Leishmania Mexicana promastigotes LmGT2 that are glucose transport deficient and complemented with the L. Mexicana glucose transporter 2. Activity is measured by DNA content using SYBR green in vitro.

Chain of Solute carrier family 2, facilitated glucose transporter member 1 (Homo sapiens) (P11166 whole entry): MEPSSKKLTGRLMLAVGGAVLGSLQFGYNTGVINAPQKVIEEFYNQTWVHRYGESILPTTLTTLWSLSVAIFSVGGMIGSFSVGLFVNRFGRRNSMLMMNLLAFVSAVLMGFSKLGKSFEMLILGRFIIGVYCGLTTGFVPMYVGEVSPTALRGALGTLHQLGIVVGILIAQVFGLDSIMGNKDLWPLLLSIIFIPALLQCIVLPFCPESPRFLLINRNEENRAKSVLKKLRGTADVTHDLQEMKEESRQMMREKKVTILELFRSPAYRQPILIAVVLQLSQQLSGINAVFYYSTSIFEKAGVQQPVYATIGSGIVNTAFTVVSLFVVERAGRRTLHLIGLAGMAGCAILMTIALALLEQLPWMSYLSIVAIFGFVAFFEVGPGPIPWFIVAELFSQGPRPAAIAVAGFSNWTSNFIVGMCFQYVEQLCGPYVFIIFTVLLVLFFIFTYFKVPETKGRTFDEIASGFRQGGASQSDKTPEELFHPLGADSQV

`CC(Oc1ccc(Cl)cc1)C(=O)N(C)C1CCN(CCCCCNC(=O)/C=C/c2ccc(Cl)c(Cl)c2)CC1` (stereo unspecified): the inhibition (commonly the relative decrease from the control value, in per cent) was determined as 1.06% in assay [1], 3.1% in assay [2] and 1.95% in assay [3].
For `COC(=O)C(c1ccc(NC(=O)[C@H](CC(C)C)NC(=O)OC(C)(C)C)cc1)c1ccc(NC(=O)[C@H](CC(C)C)NC(=O)OC(C)(C)C)cc1` the same measures were -0.28%, 0.91% and 0.27%.
The corresponding values for `Cc1ccc(Nc2nc(C)cc(NC3CCN(C)CC3)n2)cc1` are 1.14%, 3.12% and 5.43%.
With `CN(C)CC1CCCN1Cc1ccccc1-c1cnn(C)c(=O)c1Oc1ccccc1F` (stereo unspecified), the inhibition in assay [1] was determined as 2.45%; in assay [2], 1.75%; in assay [3], 0.1%.
The corresponding values for `O=[N+]([O-])c1cccc(-n2nc(NCc3ccc(Cl)cc3)nc2-c2ccc(F)c(C(F)(F)F)c2)c1` are 1.19%, 2.33% and 0.17%.
For `COc1ccc(NC(=O)Nc2ccc(-c3ccc(-c4nc5cccc(C)c5[nH]4)s3)cc2)cc1` the same measures were 4.04%, 4.64% and 3.71%.
For `CCN(CC)CCCN(CCCN(CC)CC)c1cc(C)nc(Nc2ccc(Cl)cc2)n1` the same measures were 2.61%, 0.88% and 0.26%.
Consider `COc1cc2nccc(Nc3ccc4c(cnn4Cc4cccc(F)c4)c3)c2cc1OC`, for which the figures for the inhibition in assay [1], in assay [2] and in assay [3] were 6.91%, 4.66% and 1.56%, respectively.
With `O=C(Nc1ccon1)c1cc(-c2cccnc2)nc2ccc(Cl)cc12`, the inhibition in assay [1] worked out at 5.01%; in assay [2], 3.36%; in assay [3], 3.02%.
For `Cc1cccc2nc(-c3cccc(-c4cccc(NC(=O)CNc5ccc(C(N)=O)cc5)c4)c3)[nH]c12` the same measures were 4.73%, 4.35% and 3.03%.
Turning to `CCN1CCC(N(Cc2ccc(-c3ccc(C(F)(F)F)cc3)cc2)C(=O)Cn2c(SCc3ccc(F)cc3)nc(=O)c3c2CCC3)CC1`, the inhibition in assay [1] was -0.04%; in assay [2], -0.63%; in assay [3], -2.05%.
As for `NC1(C(=O)O)Cc2ccc(Cl)cc2C1` (stereo unspecified), the results for the inhibition in assay [1], in assay [2] and in assay [3] were 5.91%, 2.95% and 3.62%, respectively.
For `O=C(NCc1ccc(F)cc1)Nc1cccc(-c2ccc(-c3nc4cc(F)ccc4[nH]3)cc2)c1` the same measures were 6.43%, 7.78% and 7.37%.
As for `Cc1cc(=NN=Cc2ccc(F)cc2)c2ccc(C(F)(F)F)cc2[nH]1`, the inhibition in assay [1] was 3%; in assay [2] it was 4.59%; in assay [3] it was 1.74%.
For `CCCCc1ccc(-c2c(N)nc(N)nc2CC)cc1` the same measures were 11.5%, 9.06% and 8.51%.
The corresponding values for `COc1cc(NC2=NS(=O)(=O)c3cc(Cl)ccc3N2C)cc(OC)c1OC` are 6.86%, 6.41% and 7.53%.
The corresponding values for `CC(CCNc1c2ccccc2nc2ccccc12)N1CCN(C)CC1` (stereo unspecified) are 30.8%, 29.1% and 20.8%.
`COc1cccc2cc(C(=O)N[C@@H](CC(C)C)C(=O)N[C@H](C=NN3CC(=O)NC3=O)CC(C)C)oc12`: the inhibition in assay [1] is 2.8%; in assay [2], 3.84%; in assay [3], 2.23%.
The corresponding values for `O=C(Nc1cccc(-c2csc(-c3ccccc3)n2)c1)c1cccs1` are 2.64%, 2.57% and 0.7%.
For `COc1cc(C=CC(=O)N2CCC3(CC2)CC(=O)c2ccccc2O3)cc(OC)c1OC` the same measures were 1.6%, 2.09% and -0.58%.
As to `CN(C)CCNC(=O)c1cc2c(-c3ccc(Cl)cc3)nn(C)c2s1`, the inhibition was determined as 2.62% in assay [1], 2.13% in assay [2] and 1.3% in assay [3].
With `Cc1ccc(NCC(=O)Nc2ccc(F)c(Cl)c2)cc1S(=O)(=O)N1CCOCC1`, the inhibition in assay [1] was 2.54%; in assay [2], 1.86%; in assay [3], 0.32%.
Take `Cc1cc(=NN=Cc2cccc(Cl)c2)c2cc(F)ccc2[nH]1`: the inhibition is 5.23% in assay [1], 5.15% in assay [2] and 4.84% in assay [3].
On to `CCCC(C)N(Cc1ccc(C(C)(C)C)cc1)C(=O)c1cccc(OC)c1` (stereo unspecified), for which the values for the inhibition in assay [1], in assay [2] and in assay [3] were -0.57%, -0.47% and -2.72%, respectively.
For `Cc1ccc(NC(=O)N2CCN(CCCCCNC(=O)/C=C/c3ccc(Cl)c(Cl)c3)CC2)cc1C` the same measures were 8.95%, 7.71% and 6.33%.
Turning to `O=c1cc(NCCCNCc2cc(Cl)c(Cl)cc2Cl)[nH]c2ccccc12`, the figures for the inhibition in assay [1], in assay [2] and in assay [3] were 0.5%, -0.04% and 0.23%, respectively.
For `O=C(C=Cc1ccc(Cl)c(Cl)c1)NCCCCCN1CCC(CCNC(=O)/C=C/c2ccccc2)CC1`, the values for the inhibition in assay [1], in assay [2] and in assay [3] were 0.55%, 0.26% and 3.1%, respectively.
The corresponding values for `COc1ccc(NC(=O)c2ccc3[nH]c(-c4ccc(Cl)cc4)cc3c2)cc1OCCN(C)C` are 2.93%, 1.88% and 0.79%.
The corresponding values for `Fc1ccc2[nH]c(-c3ccc(-c4ccc(CNCCc5ccncc5)cc4)s3)nc2c1` are 5.54%, 4.96% and 7.86%.
The corresponding values for `CNc1cc(-c2ccc3ccnc(N)c3c2)nc(N)n1` are -1.76%, 0.35% and -3.58%.
For `Cc1cccc(C)c1CNc1cccc(-c2nc(C)c(C)[nH]2)c1`, the results for the inhibition in assay [1], in assay [2] and in assay [3] were 5.39%, 4.77% and 1.97%, respectively.
For `COc1cc(N)cc2sc(N)nc12` the same measures were -1.04%, 0.54% and 0.08%.
Turning to `CCN(CC)C(=O)C(=O)c1c[nH]c2ccc(Cl)cc12`, the inhibition in assay [1] is 3.24%; in assay [2], 0.07%; in assay [3] it was 0.85%.
For `CN1CCc2cc(O)c(NS(=O)(=O)c3ccc(-c4ccc(Cl)cc4)cc3)cc2CC1` the same measures were 12.4%, 9.38% and 9.99%.
On to `Cc1cccc2nc(-c3ccc(-c4cccc(CN5CCCC(N)C5)c4)s3)[nH]c12` (stereo unspecified), for which the inhibition came out at 12.7% in assay [1], 11.2% in assay [2] and 11.7% in assay [3].
For the compound `O=C(Nc1ccc(-c2cccc(-c3nc4cc(C(F)(F)F)ccc4[nH]3)c2)cc1)Nc1ccc(Cl)c(Cl)c1`, the inhibition was found to be 10.9% in assay [1], 7.67% in assay [2] and 13% in assay [3].
For `Cc1cccc2nc(-c3cccc(-c4ccc(NC(=O)C5CC(=O)Nc6ccccc65)cc4)c3)[nH]c12` (stereo unspecified) the same measures were 2.47%, 3.87% and 0.15%.
